Experimental data taken from the supplement of paper PMC12494721.
Counter-ions that a name gives are not always drawn.

Columns and labels:
Conditions in all cases: incubation time: 27 h, anaerobic, 37 °C;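 for the amine columns active = adjusted P below 0.05 in both replicates with a change the same way and a mean fold change under 0.8 or over 1.25; inactive = the rest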
[1] = test system: Clostridium sporogenes DSM 1664; test: growth (OD595) fold change vs plate DMSO controls (fold change (ratio)); higher = more growth
Procedure, shortened: (§1)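 The 96-well mGAM cultures had been kept anaerobic for 27 h at 37 °C before being shaken and read at 595 nm. Blank subtraction, compound background correction with 20 µM compound solutions in water, and a calibration factor of 5 turned the readings into OD. Growth is given as the fold change versus the median of plate DMSO controls. Fold changes above 1.5 were set to NA, and the values are means of 2 biological replicates.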

Escherichia coli IAI1 [2] = test: as above
Procedure, shortened: as §1

[3] = test system: Klebsiella aerogenes DSM 30053; test: as above
Procedure, shortened: as §1

[4] = test system: Ruminococcus gnavus DSM 108212; test: as above
Procedure, shortened: as §1

[5] = test system: Klebsiella aerogenes DSM 30053; test: fold change of Histamine concentration vs plate DMSO controls (fold change (ratio)); higher = more amine produced, active = hit call of the paper (significant change in both replicates, either direction)
Procedure, shortened: (§2)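 Amines were quantified by LC–triple-quadrupole MS in dynamic MRM mode against external calibration curves, with drift correction within each batch. The samples were whole anaerobic mGAM cultures of four gut bacterial strains, grown for 27 h at 37 °C in 80 µL wells and extracted with cold acetonitrile/methanol with 0.1% formic acid, then centrifuged. Values are reported as fold change over DMSO controls on the same plate. The mean of 2 biological replicates is given.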

[6] = test system: Clostridium sporogenes DSM 1664; test: fold change of Tryptamine concentration vs plate DMSO controls (fold change (ratio)); higher = more amine produced, active = hit call of the paper (significant change in both replicates, either direction)
Procedure, shortened: as §2

[7] = test system: Ruminococcus gnavus DSM 108212; test: as above
Procedure, shortened: as §2

Escherichia coli IAI1 [8] = test: fold change of Putrescine concentration vs plate DMSO controls (fold change (ratio)); higher = more amine produced, active = hit call of the paper (significant change in both replicates, either direction)
Procedure, shortened: as §2

[9] = test system: Klebsiella aerogenes DSM 30053; test: as above
Procedure, shortened: as §2

Escherichia coli IAI1 [10] = test: fold change of Cadaverine concentration vs plate DMSO controls (fold change (ratio)); higher = more amine produced, active = hit call of the paper (significant change in both replicates, either direction)
Procedure, shortened: as §2

[11] = test system: Klebsiella aerogenes DSM 30053; test: as above
Procedure, shortened: as §2

[12] = test system: Ruminococcus gnavus DSM 108212; test: fold change of 2-Phenylethylamine concentration vs plate DMSO controls (fold change (ratio)); higher = more amine produced, active = hit call of the paper (significant change in both replicates, either direction)
Procedure, shortened: as §2

| SMILES | growth [1] | growth (Escherichia coli IAI1 [2]) | growth [3] | growth [4] | fold change of Histamine concentration [5] | fold change of Tryptamine concentration [6] | fold change of Tryptamine concentration [7] | fold change of Putrescine concentration (Escherichia coli IAI1 [8]) | fold change of Putrescine concentration [9] | fold change of Cadaverine concentration (Escherichia coli IAI1 [10]) | fold change of Cadaverine concentration [11] | fold change of 2-Phenylethylamine concentration [12] |
| --- | --- | --- | --- | --- | --- | --- | --- | --- | --- | --- | --- | --- |
| Oc1c(Br)cc(Br)c2cccnc12 [Broxyquinoline] (20 µM) | 0.98 | 0.92 | 0.951 | 0.643 | 1.09 (inactive) | 0.919 (inactive) | 0.562 (active) | 1.03 (inactive) | 1.02 (inactive) | 1.2 (inactive) | 0.968 (inactive) | 0.6 (inactive) |
| COc1ccc2c(c1)N(C[C@H](C)CN(C)C)c1ccccc1S2 [Methotrimeprazine maleate salt] (20 µM) | 1.03 | 1.12 | 1 | 1.05 | 1.01 (inactive) | 1.07 (inactive) | 1.02 (inactive) | 1.19 (inactive) | 1.01 (inactive) | 0.995 (inactive) | 1.02 (inactive) | 1.11 (inactive) |
| CCN(CC)Cc1cc(Nc2ccnc3cc(Cl)ccc23)ccc1O [Amodiaquine dihydrochloride dihydrate] (20 µM) | 0.973 | 0.964 | 0.915 | 1.02 | 1.03 (inactive) | 1.01 (inactive) | 1.01 (inactive) | 0.928 (inactive) | 1.01 (inactive) | 0.967 (inactive) | 0.978 (inactive) | 1.03 (inactive) |
| Cc1cc(=O)oc2cc(O)ccc12 [Hymecromone] (20 µM) | 1.23 | 1.04 | 0.98 | 1.02 | 1.04 (inactive) | 1.06 (inactive) | 0.953 (inactive) | 1 (inactive) | 1.01 (inactive) | 0.999 (inactive) | 0.994 (inactive) | 0.95 (inactive) |
| CCn1cc(C(=O)O)c(=O)c2cc(F)c(N3CCNCC3)cc21 [Norfloxacin] (20 µM) | 0.0353 | 0.0339 | 0.239 | 0.814 | 0.0898 (active) | 0.0308 (active) | 0.863 (inactive) | 0.612 (active) | 0.792 (active) | 0.161 (active) | 0.963 (inactive) | 0.892 (inactive) |
| C[C@H](CCc1ccccc1)NC[C@H](O)c1ccc(O)c(C(N)=O)c1 [Dilevalol] (20 µM) | 1.02 | 0.978 | 1.11 | 1.1 | 0.929 (inactive) | 1.04 (inactive) | 0.98 (inactive) | 1.02 (inactive) | 1.01 (inactive) | 0.974 (inactive) | 1.01 (inactive) | 1.01 (inactive) |
| Cc1ccccc1C(OCCN(C)C)c1ccccc1 (stereo not drawn) [Orphenadrine hydrochloride] (20 µM) | 0.998 | 1.02 | 0.938 | 1.09 | 0.902 (inactive) | 1.34 (inactive) | 1.07 (inactive) | 1.07 (inactive) | 0.895 (inactive) | 1.04 (inactive) | 1.03 (inactive) | 1.16 (inactive) |
| O=C(O)c1cccnc1 [Niacin] (20 µM) | 0.979 | 1.07 | 1.01 | 0.963 | 0.97 (inactive) | 0.994 (inactive) | 1.03 (inactive) | 1 (inactive) | 1.03 (inactive) | 0.981 (inactive) | 1.02 (inactive) | 0.993 (inactive) |
| COc1cc(N)c(Cl)cc1C(=O)NC1CCN(Cc2ccccc2)CC1 [Clebopride maleate] (20 µM) | 1.05 | 0.95 | 0.981 | 0.875 | 1 (inactive) | 1.01 (inactive) | 0.985 (inactive) | 0.926 (inactive) | 0.976 (inactive) | 0.984 (inactive) | 0.999 (inactive) | 0.985 (inactive) |
| COc1ccccc1Oc1c(NS(=O)(=O)c2ccc(C(C)(C)C)cc2)nc(-c2ncccn2)nc1OCCO [Bosentan] (20 µM) | 1.15 | 1.14 | 1.23 | 1.2 | 0.938 (inactive) | 0.987 (inactive) | 0.978 (inactive) | 1.09 (inactive) | 1.05 (inactive) | 1.03 (inactive) | 1.04 (inactive) | 0.959 (inactive) |
| COc1c2occc2c(OC)c2c(=O)cc(C)oc12 [Khellin] (20 µM) | 0.981 | 0.994 | 1.03 | 1.11 | 1.06 (inactive) | 1 (inactive) | 1.04 (inactive) | 1 (inactive) | 1.01 (inactive) | 1.02 (inactive) | 0.992 (inactive) | 1.09 (inactive) |
| CC1CNc2c(cccc2S(=O)(=O)N[C@@H](CCCNC(=N)N)C(=O)N2CC[C@@H](C)C[C@@H]2C(=O)O)C1 (stereo partly drawn) [Argatroban] (20 µM) | 1.12 | 0.953 | 1.16 | 0.732 | 0.986 (inactive) | 0.976 (inactive) | 0.987 (inactive) | 0.978 (inactive) | 1.04 (inactive) | 1.01 (inactive) | 1 (inactive) | 0.937 (inactive) |
| CC[C@H]1OC(=O)[C@H](C)[C@@H](O[C@H]2C[C@@](C)(OC)[C@@H](O)[C@H](C)O2)[C@H](C)[C@@H](O[C@@H]2O[C@H](C)C[C@H](N(C)C)[C@H]2O)[C@](C)(OC)C[C@@H](C)C(=O)[C@H](C)[C@@H](O)[C@]1(C)O [Clarithromycin] (20 µM) | 0 | 0.665 | 0.941 | 0.257 | 0.636 (inactive) | 0.0515 (active) | 0.11 (active) | 0.434 (inactive) | 0.888 (inactive) | 0.944 (inactive) | 1.03 (inactive) | 0.118 (active) |
| CNc1ncnc2c1ncn2[C@@H]1O[C@H](CO)[C@@H](O)[C@H]1O [N6-methyladenosine] (20 µM) | 1.05 | 0.994 | 1.02 | 0.955 | 1.03 (inactive) | 1.03 (inactive) | 1.04 (inactive) | 1 (inactive) | 0.992 (inactive) | 0.987 (inactive) | 1 (inactive) | 1.01 (inactive) |
| COc1c(-c2ccc3cc(NS(C)(=O)=O)ccc3c2)cc(-n2ccc(=O)[nH]c2=O)cc1C(C)(C)C [Dasabuvir] (20 µM) | 1.04 | 0.964 | 1.01 | 0.849 | 0.969 (inactive) | 0.847 (inactive) | 0.747 (active) | 1.01 (inactive) | 0.999 (inactive) | 0.989 (inactive) | 0.99 (inactive) | 0.754 (inactive) |
| CCOC(=O)[C@H](CCc1ccccc1)N[C@@H](C)C(=O)N1Cc2ccccc2C[C@H]1C(=O)O [Quinapril hydrochloride] (20 µM) | 1.03 | 1.02 | 0.996 | 0.99 | 1.06 (inactive) | 1.07 (inactive) | 1.03 (inactive) | 1.09 (inactive) | 1.04 (inactive) | 0.999 (inactive) | 1.01 (inactive) | 1.03 (inactive) |
| CCCNC(=O)NS(=O)(=O)c1ccc(Cl)cc1 [Chlorpropamide] (20 µM) | 0.913 | 1.03 | 0.983 | 1.03 | 1.17 (inactive) | 0.956 (inactive) | 1.13 (inactive) | 0.938 (inactive) | 1.03 (inactive) | 0.993 (inactive) | 1.1 (inactive) | 1.31 (active) |
| CCCCCN(CCCCC)C(=O)C(CCC(=O)O)NC(=O)c1ccc(Cl)c(Cl)c1 (stereo not drawn) [Lorglumide sodium salt] (20 µM) | 0.981 | 1.02 | 1.02 | 1.01 | 0.987 (inactive) | 0.763 (active) | 0.94 (inactive) | 1.07 (inactive) | 1.01 (inactive) | 1.03 (inactive) | 1.01 (inactive) | 0.919 (inactive) |
| O=C(O)Cc1ccc(-c2ccccc2)cc1 [Felbinac] (20 µM) | 1 | 1.01 | 1.08 | 1.01 | 0.921 (inactive) | 0.994 (inactive) | 1.01 (inactive) | 1.03 (inactive) | 0.976 (inactive) | 0.989 (inactive) | 0.998 (inactive) | 1.01 (inactive) |
| N=C(N)NC(=O)c1nc(Cl)c(N)nc1N [Amiloride hydrochloride dihydrate] (20 µM) | 0.984 | 0.951 | 0.984 | 0.948 | 0.982 (inactive) | 0.98 (inactive) | 1.09 (inactive) | 1.03 (inactive) | 0.94 (inactive) | 0.987 (inactive) | 1.05 (inactive) | 1.08 (inactive) |
| COC(=O)Nc1nc2ccc(SC(C)C)cc2[nH]1 [Methiazole] (20 µM) | 0.921 | 1 | 1.24 | 1.08 | 0.952 (inactive) | 1.04 (inactive) | 0.938 (inactive) | 0.996 (inactive) | 1.01 (inactive) | 1.04 (inactive) | 1.02 (inactive) | 0.929 (inactive) |
| CC(C)(C)NC[C@H](O)COc1ccccc1C1CCCC1 [Penbutolol sulfate] (20 µM) | 0.971 | 1.21 | 0.985 | 0.952 | 1.02 (inactive) | 1.03 (inactive) | 1.11 (inactive) | 1.1 (inactive) | 0.997 (inactive) | 1.02 (inactive) | 0.98 (inactive) | 1.25 (inactive) |
| CC(=O)Oc1ccc(C(=C2CCCCC2)c2ccc(OC(C)=O)cc2)cc1 [Cyclofenil] (20 µM) | 0.924 | 1.04 | 1.03 | 0.991 | 0.983 (inactive) | 0.873 (inactive) | 0.953 (inactive) | 1.05 (inactive) | 0.997 (inactive) | 0.997 (inactive) | 1 (inactive) | 0.942 (inactive) |
| Nc1nc(NC2CC2)c2ncn([C@H]3C=C[C@@H](CO)C3)c2n1 [Abacavir sulfate] (20 µM) | 1.25 | 1.05 | 1.02 | 1.02 | 1.04 (inactive) | 0.969 (inactive) | 0.953 (inactive) | 1.03 (inactive) | 1.04 (inactive) | 0.969 (inactive) | 0.992 (inactive) | 0.935 (inactive) |
